# RORgamma inh – inhibitors of mouse ROR gamma transcriptional activity | P51450 | Drosophila S2 Gal4-RORgamma UAS-luciferase reporter, 20 h | Potency, µM (top dose mostly 53.6 µM), inactives show top-dose activity change, negative = inhibition, most hits filed as inhibitors | 310,000 tested, 5.4% active | AID 2551; also: potency is read from the fitted curve at half-maximal effect; nearly all actives have a fitted effect of over 60% in size
# Target sequence (P51450 whole entry, looked up, the tested form may be a part): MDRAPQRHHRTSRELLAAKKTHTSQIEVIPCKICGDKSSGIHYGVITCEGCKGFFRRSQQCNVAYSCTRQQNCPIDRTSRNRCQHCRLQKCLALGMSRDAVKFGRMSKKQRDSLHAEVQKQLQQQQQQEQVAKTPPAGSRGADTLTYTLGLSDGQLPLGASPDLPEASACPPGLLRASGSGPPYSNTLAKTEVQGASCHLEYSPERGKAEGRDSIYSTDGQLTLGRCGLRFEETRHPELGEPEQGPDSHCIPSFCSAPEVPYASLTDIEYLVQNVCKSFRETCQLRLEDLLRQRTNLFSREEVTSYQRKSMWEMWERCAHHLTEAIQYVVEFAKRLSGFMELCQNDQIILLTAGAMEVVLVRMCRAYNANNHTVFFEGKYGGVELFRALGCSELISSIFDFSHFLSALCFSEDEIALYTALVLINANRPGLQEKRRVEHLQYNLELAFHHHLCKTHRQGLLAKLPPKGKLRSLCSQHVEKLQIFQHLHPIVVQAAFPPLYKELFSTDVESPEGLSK
#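 Schneider cells (Drosophila), stable Gal4 DBD–ROR gamma + UAS-luc; 1 hr cmpd preincubation; Cu2+ induction 700 uM final; 20 hr ambient; luminescence.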
# TDP1 cell noCPT – qHTS for Inhibitors of human tyrosyl-DNA phosphodiesterase 1 (TDP1): qHTS in cells in absence of CPT. DT40 Tdp1-/- hTDP1 cells, no CPT, ATP luminescence, 48 h. Potency, µM (series often up to 46.2 µM), inactives show top-dose activity change, negative = growth inhibition, most hits filed as inhibitors. 420,000 tested, 15% active; also: potency is read from the fitted curve at half-maximal effect; nearly all actives have a fitted effect of over 55% in size
#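 Camptothecin absent (DMSO only). Human TDP1-complemented DT40 knockout cells, 400 cells/well, 37 °C for minimum 48 hr; ATP measured via CellTiter-Glo, 30 min dark incubation, luminescence.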
# VP16 counter – inhibits Gal4-VP16 luciferase reporter, ROR gamma counter-screen; Drosophila S2 Gal4-VP16 UAS-luciferase, luminescence, 20 h; 310,000 tested, 3.5% active; Potency, µM (doses to about 53.6 µM), without a hit: top-dose activity, negative = inhibition, most hits filed as inhibitors; AID 2546;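 also: Gal4-VP16 expression switched on by copper sulfate through the metallothionein promoter; potency is read from the fitted curve at half-maximal effect; nearly all actives have a fitted effect of over 50% in size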
# IL-1B inflam inh – inflammasome signaling inhibition, IL-1 beta readout. THP-1 LPS/ATP IL-1B secretion, AlphaLISA, 16 h; hits give low values. activity change, % at 57.5 µM. 360,000 tested, 4.7% active; in the data active = activity change below about -50%; inconclusive = mostly about -30% to -49%
#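 Secreted IL-1B measured by AlphaLISA bead assay after 16 h compound exposure of THP-1 cells; compounds (final up to 57.5 uM) added 1 h before LPS (250 ng/mL) and ATP (1.25 mM) stimulation; lower signal means less secretion.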
# DT40 TDP1 CPT – growth inhibition of DT40 Tdp1-/-;hTDP1 cells with camptothecin (screen for TDP1 inhibitors); 420,000 tested, 12% active; Potency, µM (series often up to 46.2 µM), inactives show at the highest dose activity change, negative = growth inhibition, actives largely listed as inhibitors; chicken DT40 Tdp1-/-;hTDP1 cells + 20 nM CPT, ATP luminescence, 48 h; AID 686979; also: potency is read from the fitted curve at half-maximal effect; nearly all actives have a fitted effect of over 55% in size
#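 Chicken DT40 Tdp1-/- cells stably complemented with human TDP1 were seeded at 400 cells/well in medium containing 20 nM camptothecin, exposed to pin-transferred compounds, and grown at 37 °C for at least 48 hr. Viability was read as ATP luminescence.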
# LDHA block – LDHA (human) enzyme inhibition | P00338 | purified LDHA, NADH/diaphorase-resazurin fluorescence; hits give low values | activity change, % (values are at about 110 or 230 µM) | 480,000 tested, 0.15% active; in the data active = activity change below about -30%; inconclusive = mostly about -25% to -30%;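 also: plate controls were DMSO wells for no effect and wells without enzyme for full effect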
#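 Enzyme activity of human lactate dehydrogenase 5 (2 nM; 0.06 mM NADH, 0.2 mM pyruvate, 5 min, RT) is measured via a resazurin/diaphorase fluorescence readout of residual NADH.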
# An asterisk follows results filed as active; ? = inconclusive; . = no result given. Sampled rows, rich in hits. Any-hit rate of the full collection: about 18%. Unless noted, calls follow the shape of the dose curve; as a rule, active = well fitted curve in the direction sought with a large enough effect; inconclusive = small, poorly fitted or top-dose-only effect, or another doubt; inactive = no such curve, though single readings can be large; an effect the other way counts as inactive or inconclusive. Unless noted, % is scaled to controls: 0 for no effect and ±100 for the full control effect.
SMILES,RORgamma inh,TDP1 cell noCPT,VP16 counter,IL-1B inflam inh,DT40 TDP1 CPT,LDHA block
O=C(CCCN1C(=O)/C(=C/c2cccs2)SC1=S)NNC(=O)c1ccncc1,-20%,?,-24%,0,?,-1
COC(=O)[C@@]12CCCCN1[C@H](c1ccc(-c3ccc(C(C)=O)cc3)c(OC)c1)[C@@H]1C(=O)N(C)C(=O)[C@@H]12,.,15µM*,.,-5,16µM*,-1
Clc1ccccc1OCCCCN1CCCCC1,-30%,3%,-7%,-8,0%,-15
C=C(C)COc1ccc(C(=O)Nc2ccccc2)cc1,.,.,.,.,.,-5
CC1C(=O)N(Cc2ccc([N+](=O)[O-])cc2)c2ccccc2N1C(=O)c1c(F)cccc1F (stereo not given),0%,16µM*,2%,?,?,0
O=C1C(=O)c2ccc(-c3ccccc3)cc2-c2ccccc21,3.2µM*,2.6µM*,3.5µM*,-57*,0.92µM*,46
COC(CNC(=O)c1ccc(N2CCc3ccccc32)c([N+](=O)[O-])c1)OC,?,?,18µM*,-15,?,1
CC(=O)c1ccc(NC(=O)c2ccc([N+](=O)[O-])o2)cc1,6.3µM*,1.8µM*,13µM*,-98*,2.1µM*,8
C=CCn1cnc2c(c1=O)c1nc3ccccc3nc1n2-c1ccccc1,-12%,.,-5%,.,.,.
CC(O)CNc1nc2c(c(=O)n(C)c(=O)n2C)n1Cc1ccccc1 (stereo not given),.,.,.,.,.,-2
CCN(CC)c1ccc(C2C(C(=O)Nc3ccc(F)cc3F)=C(C)NC3=C2C(=O)CC(C)(C)C3)cc1 (stereo not given),.,.,.,.,.,12
O=C(NC1CC1)c1cccc(NC(=O)c2cccc3cccnc23)c1,.,.,.,.,.,6
Cc1oc2cc3oc(=O)c(CC(=O)NCc4ccccc4)c(C)c3cc2c1C,.,8.2µM*,.,.,6.5µM*,-10
O=C(COc1ccccc1)Nc1nc2ccccc2[nH]1,?,16µM*,.,-5,?,-5
COCCNc1nc2cc(-c3cccc(Cl)c3)sc2c(=O)n1C,.,?,.,14,?,-8
O=c1[nH]c(-c2ccncc2)nc2ccccc12,5%,?,-3%,17,21µM*,-8
CCOc1ccc(N(CC(=O)NCCSc2ccccn2)S(=O)(=O)c2ccc(Cl)cc2)cc1,-7%,?,-19%,5,?,2
O=C(NCC(c1ccc2c(c1)OCO2)N1CCN(c2ccccc2)CC1)c1ccccc1F (stereo not given),.,12µM*,.,.,7.3µM*,-4
CCOc1c2ccc(C(=O)NCc3ccccc3OC)cc2nn1CC,7%,?,-2%,-5,-4%,-2
Cc1cc2oc(=O)cc(CN3CCC4(CC3)OCCO4)c2cc1C,.,.,.,.,.,11
CN(Cc1ccccc1NC(=O)C1(C)CC1(Cl)Cl)C1CCCCC1 (stereo not given),.,.,.,.,.,6
COc1ccc2nc(N(CCN(C)C)C(=O)c3ccc4ccccc4c3)sc2c1,3%,-4%,0%,-24,4%,0
Cc1ccc(N2CCN(C3C(=O)Nc4ccccc4-n4nnnc43)CC2)cc1 (stereo not given),.,?,.,24,-30%,2
OCCNCCCOc1ccc(Cl)cc1Br,7%,29µM*,-10%,-11,?,-1
Cc1nnc(N2CCC(C(=O)NCCc3ccccc3)CC2)c2nn(-c3ccccc3)c(C)c12,.,26µM*,.,.,?,5
O=S(=O)(c1ccc(NC(=S)NC2CCCC2)cc1)N1CCCC1,13%,?,-9%,34,-27%,-3
O=C(O)CCn1c(=O)cc(C(F)(F)F)c2cn(C3CCCC3)nc21,.,.,.,.,.,1
Cc1ccccc1C(=O)Nc1cccc(NC(=O)Cn2cnc3c(=O)n(C)c(=O)n(C)c32)c1,-15%,8.2µM*,1%,47,10µM*,-3
